Among all 310,000 compounds or so, about 14,000 (4.5%) showed an effect of 50% or more. Effects have a minus sign here. The sample as a whole holds a higher share of strong results than the screen did.
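Also: peak tail current of the secondary pulse compared with the same well before compound.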

Chain of human ether-à-go-go-related gene (hERG) potassium channel (Q12809 whole entry, looked up): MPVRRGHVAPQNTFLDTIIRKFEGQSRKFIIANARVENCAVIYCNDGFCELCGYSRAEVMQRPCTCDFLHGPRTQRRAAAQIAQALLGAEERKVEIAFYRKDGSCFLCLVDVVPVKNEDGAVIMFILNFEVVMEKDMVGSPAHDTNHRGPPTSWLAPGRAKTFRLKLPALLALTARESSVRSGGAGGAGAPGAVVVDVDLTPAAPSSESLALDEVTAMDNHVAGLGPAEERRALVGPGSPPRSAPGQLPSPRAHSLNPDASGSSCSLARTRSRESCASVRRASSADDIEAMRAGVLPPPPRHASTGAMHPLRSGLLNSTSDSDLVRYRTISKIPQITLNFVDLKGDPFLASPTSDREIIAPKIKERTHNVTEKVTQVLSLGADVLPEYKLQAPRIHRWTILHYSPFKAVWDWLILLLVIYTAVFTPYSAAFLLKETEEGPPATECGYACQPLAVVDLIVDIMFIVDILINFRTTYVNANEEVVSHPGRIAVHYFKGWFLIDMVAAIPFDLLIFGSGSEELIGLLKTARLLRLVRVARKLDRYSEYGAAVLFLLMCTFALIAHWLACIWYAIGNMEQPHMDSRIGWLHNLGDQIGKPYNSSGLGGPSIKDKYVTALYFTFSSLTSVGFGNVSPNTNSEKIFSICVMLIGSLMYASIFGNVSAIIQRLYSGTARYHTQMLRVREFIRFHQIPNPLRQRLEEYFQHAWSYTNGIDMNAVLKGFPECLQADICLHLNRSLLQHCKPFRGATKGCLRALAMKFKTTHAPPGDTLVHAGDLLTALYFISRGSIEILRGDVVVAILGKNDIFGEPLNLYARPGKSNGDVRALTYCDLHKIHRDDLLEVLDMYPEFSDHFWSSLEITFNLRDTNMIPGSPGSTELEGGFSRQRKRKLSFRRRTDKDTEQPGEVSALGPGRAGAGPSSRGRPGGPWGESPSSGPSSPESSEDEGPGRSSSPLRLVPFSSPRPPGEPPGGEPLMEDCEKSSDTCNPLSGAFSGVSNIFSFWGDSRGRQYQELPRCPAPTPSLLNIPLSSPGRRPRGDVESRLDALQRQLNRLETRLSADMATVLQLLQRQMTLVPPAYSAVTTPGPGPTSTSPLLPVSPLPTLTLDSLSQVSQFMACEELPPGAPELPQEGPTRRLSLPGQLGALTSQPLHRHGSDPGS

This assay addresses human ether-à-go-go-related gene (hERG) potassium channel (human, UniProt Q12809). Put plainly: primary screen, population patch clamp on CHO cells stably expressing hERG; higher = less effect of the substance.
For the molecule `COc1ccc(NC(=O)C2C(=O)N(C)C3(C)CC2c2ccccc2O3)cc1` (centres unmarked), the “hERG current change (%, negative = inhibition) at 10uM” value stood at -13.5%. With `CCN(CC)C(=O)N1CCc2ccccc21` the figure was 0.177%; with `CC(=O)N1CCN(C(=O)c2cccc(S(=O)(=O)N3CCN(c4ccc(F)cc4)CC3)c2)CC1`, -20.1%.

With `C=CCOc1nc2c(c(=O)n(Cc3ccc(Cl)cc3)c(=O)n2C)n1C`, the “hERG current change (%, negative = inhibition) at 10uM” value is recorded as -2.66%. For `CCOC(=O)Nc1cccc(C(=O)O)c1` the value was 8.63%; for `O=C(O)/C=C/c1ccccc1Oc1ccc(Cl)cc1Cl`, -8.85%. For `COC(=O)CNC(=O)CNC(=O)Nc1ccccc1Cl` the value was 9.2%.

Turning to `Cc1ccc(C(OCCN(C)C)c2cccc(C(F)(F)F)c2)cc1.O=C(O)/C=C\C(=O)O` (centres unmarked), the “hERG current change (%, negative = inhibition) at 10uM” value was -58.6%. With `Cc1cccc(CN2CCN(Cc3ccc(Cl)cc3)CC2)c1.O=C(O)C(=O)O` the figure was -40%; with `COC(=O)c1ccc(NC(=O)C23CC4CC(C2)CC(n2cncn2)(C4)C3)cc1`, -22%. As for `Cn1c(CCN2CCCC2)nc2cc(NS(=O)(=O)c3ccc(Cl)cc3)ccc21`, the “hERG current change (%, negative = inhibition) at 10uM” value is given as -84%. In the case of `CCOCCCNc1c(CC)c(C)c(C#N)c2nc3ccccc3n12`, the “hERG current change (%, negative = inhibition) at 10uM” value is listed as -42.3%. Take `Cl.N=c1n(CCO)c2ccccc2n1CCN1CCCCC1`: the “hERG current change (%, negative = inhibition) at 10uM” value is 6.77%.

As to `CN(C)CCCN=Cc1c(-c2ccccc2)[nH]n(-c2nc3ccccc3s2)c1=O`, the “hERG current change (%, negative = inhibition) at 10uM” value was -71%. For `CC(=O)Nc1ccc(OCC(O)CN2CCN(c3ccc(C)c(Cl)c3)CC2)cc1` (centres unmarked) the value was -27.7%; for `CCCCNc1nc(N)nc(-c2cc(Cl)ccc2O)n1`, 20.9%. On to `COc1cc(NC(=O)CN2CCN(S(=O)(=O)c3ccc(C(C)C)cc3)CC2)cc(OC)c1`, for which the “hERG current change (%, negative = inhibition) at 10uM” value is listed as -11.5%. For `COc1ccc(OC)c(Nc2ccc(Nc3cc(OC)ccc3OC)nn2)c1` the value was -2.07%. In the case of `Cc1ccccc1NC(=O)CSc1nc(N)c(C#N)c(-c2cccs2)c1C#N`, the “hERG current change (%, negative = inhibition) at 10uM” value is 6%. As to `COc1ccc(CCC(C)NCCc2ccccc2)cc1` (centres unmarked), the “hERG current change (%, negative = inhibition) at 10uM” value is reported as -29.6%. As for `CCOc1cc(CNCCc2ccc(S(N)(=O)=O)cc2)ccc1OCC(=O)NC(C)(C)C.Cl`, the “hERG current change (%, negative = inhibition) at 10uM” value was 4.8%. Regarding `CCC(=O)N(CCc1ccccc1C)Cc1cc2cc3c(cc2[nH]c1=O)OCO3`, the “hERG current change (%, negative = inhibition) at 10uM” value is recorded as -3.05%. Consider `O=C(NCCCc1ccccc1)c1cc(COc2c(F)cccc2F)on1`, for which the “hERG current change (%, negative = inhibition) at 10uM” value is listed as -6.23%. For `Br.COc1ccc(-c2csc(CCN3N=C(C)CC3=O)n2)cc1`, the “hERG current change (%, negative = inhibition) at 10uM” value worked out at 12.7%. For `Cc1ccc(NC(=O)C(Cc2ccccc2)NC(=O)c2ccco2)cc1` (centres unmarked) the value was -3.13%; for `Cc1ccccc1CNC(=O)C1CCN(c2nnc(N3CCCC3=O)s2)CC1`, 19.3%; for `COc1ccc(N2CCN(C(=O)CCc3c[nH]c4ccccc34)CC2)cc1`, -10.2%.

On to `COc1ccccc1N1CCN(C2CCCN(Cc3cc(F)cc(F)c3)C2)CC1` (centres unmarked), for which the “hERG current change (%, negative = inhibition) at 10uM” value is given as -6.62%.

`FC(F)(F)COc1nc(N/N=C/c2cccnc2)nc(N2CCCCC2c2ccccn2)n1` (centres unmarked): the “hERG current change (%, negative = inhibition) at 10uM” value was -60.8%.

For `COc1ccccc1OC[C@H](O)CO`, the “hERG current change (%, negative = inhibition) at 10uM” value is given as 24%.

Turning to `O=S(=O)(Nc1ccc2c(c1)OCCO2)c1cnc[nH]1`, the “hERG current change (%, negative = inhibition) at 10uM” value was 7.8%. With `COc1cccc(CC(NC(C)=O)C(=O)NC2CCN(c3c(Cc4ccccc4)c(C)nc4ncnn34)CC2)c1` (centres unmarked) the figure was -0.458%; with `O=C(Nc1ccccc1N1CCCC1)c1cc(Cl)ccc1Cl`, -2.72%; with `CCOC(=O)C1CCCN(C(=O)c2cc(S(=O)(=O)N3CCCCC3)c[nH]2)C1` (centres unmarked), 14.5%. For `Cc1ccc(Sc2c([N+](=O)[O-])ncn2C)cc1` the value was 3.39%.

Consider `CCc1ccc2nc(N(CCCN(C)C)C(=O)c3ccc4c(c3)OCCO4)sc2c1.Cl`, for which the “hERG current change (%, negative = inhibition) at 10uM” value amounted to -48.3%. With `COC/C=C/C1=CC2=CC(=O)C(C)(OC(=O)c3cnc4ccccc4n3)C(=O)C2=CN1Cc1ccco1` (centres unmarked) the figure was 0.0609%; with `CCCN(CC(=O)Nc1cccc(Br)c1)CC(=O)Nc1ccc(F)c(F)c1F`, -10.1%.

With `COc1ccccc1N1CCN(C(=O)c2cn(-c3ccccc3)nc2-c2cccnc2)CC1`, the “hERG current change (%, negative = inhibition) at 10uM” value is -50.2%.

On to `CN(C)c1ccc(/C=C/c2cc[n+](C)cc2)cc1.[I-]`, for which the “hERG current change (%, negative = inhibition) at 10uM” value came out at 2.73%. With `Cc1ccc(S(=O)(=O)Nc2c(C)nc3nc(C)[nH]n3c2=O)c(C)c1` the figure was 10.3%; with `Cc1ccnc(NS(=O)(=O)c2ccc(NS(=O)(=O)Cc3ccccc3)cc2)n1`, 9.43%; with `COc1cc2nc(SCC(N)=O)n(CCC3=CCCCC3)c(=O)c2cc1OC`, -10.9%. With `CCCN(CCC)CCCNC(=S)Nc1ccc2nc(N3CCCC3)cc(C)c2c1`, the “hERG current change (%, negative = inhibition) at 10uM” value was -60.4%. For `Cc1ccc(Cn2nnnc2CN2CCC(NC(=O)c3ccccc3F)CC2)cc1` the value was -27.2%; for `Cl.Clc1cccc(-c2ccc(CNCCCN3CCOCC3)o2)c1`, -58.3%. With `OC1(c2ccc(Cl)cc2)CCN(Cc2cn[nH]c2-c2ccc(F)cc2)CC1` the figure was -68.7%; with `CN(C)CCNS(=O)(=O)c1ccc(N2CCN(c3ccc(F)cc3)CC2)c([N+](=O)[O-])c1`, -62.4%.

In the case of `Cn1c(=O)c2c(ncn2CC(=O)N2CCN(c3ccccc3)CC2)n(C)c1=O`, the “hERG current change (%, negative = inhibition) at 10uM” value was 0.318%.

For the molecule `O=C(NCCc1ccccc1)c1ccc(CS(=O)(=O)c2ccc(Cl)cc2)o1`, the “hERG current change (%, negative = inhibition) at 10uM” value was -2.15%.

Consider `Cc1ccc(OCC(O)CNCc2ccccc2)cc1C` (centres unmarked), for which the “hERG current change (%, negative = inhibition) at 10uM” value is reported as -33.5%. For `NC(=O)CSc1nc2ccccc2c(=O)n1CCc1ccccc1` the value was 8.93%. As for `Cc1ccc(NC(=O)C2=COCCO2)cc1S(=O)(=O)N1CCOCC1`, the “hERG current change (%, negative = inhibition) at 10uM” value was -0.0399%. For `COc1ccc(N2CCN(C(=O)CCC(=O)N3CCOc4ccc(C)cc43)CC2)cc1` the value was -42.7%; for `Cc1c(-c2ccccc2)oc2c(C(=O)N3CCN(c4ccccc4F)CC3)cccc2c1=O`, -8.63%; for `OCC1(Cc2ccccc2C(F)(F)F)CCN(Cc2ccc3c(c2)CCO3)CC1`, -28.7%. In the case of `COc1cc(NS(=O)(=O)c2ccc(NC(=O)C3CCCO3)cc2)nc(OC)n1` (centres unmarked), the “hERG current change (%, negative = inhibition) at 10uM” value is given as 6.87%.

`O=C1CC(N2CCN(C/C=C/c3ccccc3)CC2)C(=O)N1CCc1ccccc1` (centres unmarked): the “hERG current change (%, negative = inhibition) at 10uM” value was -58.1%. With `CCc1c(C)nc2ncnn2c1N1CCC(C(=O)NCc2cccc(OC)c2)CC1` the figure was -38.6%; with `CC1=C(C(=O)OC(C)C)C(c2ccc(F)cc2)NC(=O)N1` (centres unmarked), -5.4%. For `CC(C)(C)c1cc(CCC(=O)NCc2ccccn2)cc(C(C)(C)C)c1O`, the “hERG current change (%, negative = inhibition) at 10uM” value is on record as -10.1%. With `Cc1c(NC(=O)CSc2nnnn2-c2ccc(O)cc2)c(=O)n(-c2ccccc2)n1C` the figure was -7.29%. For `COc1ccc(N2CCN(C(=O)COC(=O)Cc3cccc(OC)c3)CC2)cc1` the value was -20%.

`C=CCn1c(=O)/c(=C\c2ccccn2)s/c1=C(/C#N)C(=O)NCC1CCCO1` (centres unmarked): the “hERG current change (%, negative = inhibition) at 10uM” value turned out to be -3.51%. For `CC(C)CCN1CCN(Cc2nc(-c3ccccc3)cs2)CC1CCO` (centres unmarked) the value was -62.7%. For the molecule `O=C(CSc1nc2c(c(=O)n1-c1ccccc1)SCC2)N1CCN(c2ccccc2)CC1`, the “hERG current change (%, negative = inhibition) at 10uM” value is recorded as -76.5%. Consider `NC(=O)c1nn(-c2ccccc2)nc1NC(=O)CSc1nnnn1-c1ccc(Cl)cc1`, for which the “hERG current change (%, negative = inhibition) at 10uM” value is given as -53.7%. With `Cc1cc([N+](=O)[O-])ccc1NCc1ccc2c(c1)OCCO2` the figure was 5.37%. With `Cc1ccc(-n2c(CSc3nc(C)cc(C)n3)nnc2SCC(=O)NCc2ccco2)cc1` the figure was -38.7%; with `Cc1ccccc1C(=O)c1cccn1CC(=O)NCCCN1CCCCC1`, -41.9%; with `CCCc1nc2ccccc2c(=O)n1-c1ccc(OC)cc1`, 9.5%.

`O=C(CC1C(=O)NCCN1Cc1ccccc1)NCCN1CCCCC1=O` (centres unmarked): the “hERG current change (%, negative = inhibition) at 10uM” value came to 19.1%. For the molecule `Cl.OCCNc1nc(Nc2cccc(O)c2)nc2ccccc12`, the “hERG current change (%, negative = inhibition) at 10uM” value is -23.8%.

Consider `Cc1c(-c2cc(C(=O)O)no2)cnn1C`, for which the “hERG current change (%, negative = inhibition) at 10uM” value is on record as 32.4%. Regarding `Cc1ccccc1OCC(=O)N(Cc1nc(-c2ccccc2)no1)C(C)C`, the “hERG current change (%, negative = inhibition) at 10uM” value is -15%. In the case of `COc1ccc(CCN=C(N)NS(=O)(=O)c2ccccc2)cc1OC`, the “hERG current change (%, negative = inhibition) at 10uM” value was 19.5%. For `COc1ccc(Nc2nc(N)c(C(=O)c3ccc(F)cc3)s2)cc1` the value was 25.9%; for `Cc1ccc(C(=O)NCC(=O)OCC(=O)c2ccc3c(c2)NC(=O)CO3)cc1`, -60.6%; for `CCn1c(C(=O)N2CCC(C(=O)N3CCN(c4ccccn4)CC3)CC2)cc2sccc21`, -60.5%. For the molecule `O=[N+]([O-])c1ccc(N2CCN(S(=O)(=O)c3ccc(Cl)c(Cl)c3)CC2)cc1NCCN1CCOCC1`, the “hERG current change (%, negative = inhibition) at 10uM” value is 3.04%.

Regarding `CN1CCN(C(=O)C2CCCN(S(=O)(=O)c3ccc(Cl)cc3)C2)CC1` (centres unmarked), the “hERG current change (%, negative = inhibition) at 10uM” value turned out to be -18.8%. For `COc1ccccc1N(Cc1ccccc1)S(=O)(=O)c1cccc(C(=O)O)c1` the value was 10.9%; for `CC(C)(C)c1ccc(/C=C/C(=O)NC2=NCCS2)cc1`, 10.5%; for `COCCN=C1NN=C(c2ccc(C)c([N+](=O)[O-])c2)CS1`, 11.7%.

Take `COc1ccccc1N(C)S(=O)(=O)c1ccc(C(=O)Nc2ccncc2)cc1`: the “hERG current change (%, negative = inhibition) at 10uM” value is -28.6%. In the case of `CCC(C)(C)C1CCC(=NNC(=O)c2ccoc2C)CC1` (centres unmarked), the “hERG current change (%, negative = inhibition) at 10uM” value was 6.38%.

The record behind these values is publication PMC4336329 (PLoS ONE, 2015).
